Laboratory results: PubChem BioAssay AID1159580 (chemical genetic matrix, 2015)
About 2,000 (36%) of roughly 5,500 compounds were called active. About 18% were inconclusive and are not listed. No stated cut-off is given here; in the data, active means normalized growth mostly below about 0.91 (no sharp cut-off); inconclusive means no clear call, values can overlap the other calls; inactive means mostly above about 0.92. This is one part of the list.

Assay: chemical genetic growth profiling, strain panel (AID 1159580);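 further: tested at 20 µM; growth read once vehicle control cultures reached saturation at 30 °C; 1 = growth at the plate median or of vehicle wells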
Conditions: growth OD

Measured: normalized growth

CC(C)C1CCC(C(=O)N[C@@H](Cc2ccccc2)C(=O)O)CC1 (some centres not stated)
inactive: S. cerevisiae deletion strains, locus YJR075W, strain HOC1, stronger effect = lower value 0.992 | S. cerevisiae deletion strains, locus YKL009W, strain mrt4, stronger effect = lower value 0.963 | S. cerevisiae deletion strains, locus YKL068W, stronger effect = lower value 1 | S. cerevisiae deletion strains, locus YKL085W, strain MDH1 (second series), stronger effect = lower value 1 | S. cerevisiae deletion strains, locus YKL085W, strain MDH1, stronger effect = lower value 1 | S. cerevisiae deletion strains, locus YKL160W, strain elf1, stronger effect = lower value 0.971 | S. cerevisiae deletion strains, locus YKL190W, strain CNB1, stronger effect = lower value 0.976 | S. cerevisiae deletion strains, locus YKR001C, strain vps1, stronger effect = lower value 1.04 | S. cerevisiae deletion strains, locus YKR026C, strain gcn3, stronger effect = lower value 0.974 | S. cerevisiae deletion strains, locus YKR091W, strain srl3, stronger effect = lower value 0.978 | S. cerevisiae deletion strains, locus YLL001W, strain dnm1, stronger effect = lower value 0.957 | S. cerevisiae deletion strains, locus YLL026W, stronger effect = lower value 0.981 | S. cerevisiae deletion strains, locus YLL041C, strain sdh2, stronger effect = lower value 0.961 | S. cerevisiae deletion strains, locus YLR027C, strain aat2, stronger effect = lower value 0.985 | S. cerevisiae deletion strains, locus YLR039C, strain RIC1, stronger effect = lower value 0.969 | S. cerevisiae deletion strains, locus YLR058C, strain SHM2, stronger effect = lower value 1 | S. cerevisiae deletion strains, locus YLR102C, strain apc9, stronger effect = lower value 0.999 | S. cerevisiae deletion strains, locus YLR113W, strain HOG1, stronger effect = lower value 1.02 | S. cerevisiae deletion strains, locus YLR221C, strain rsa3, stronger effect = lower value 0.987 | S. cerevisiae deletion strains, locus YLR258W, strain gsy2, stronger effect = lower value 0.987 | S. cerevisiae deletion strains, locus YLR262C, strain YPT6 (second series), stronger effect = lower value 0.955 | S. cerevisiae deletion strains, locus YLR262C, strain YPT6, stronger effect = lower value 0.964 | S. cerevisiae deletion strains, locus YLR268W, strain sec22, stronger effect = lower value 1.01 | S. cerevisiae deletion strains, locus YLR320W, strain mms22, stronger effect = lower value 0.979 | S. cerevisiae deletion strains, locus YLR330W, strain CHS5, stronger effect = lower value 1 | S. cerevisiae deletion strains, locus YLR342W, strain FKS1 (second series), stronger effect = lower value 0.965 | S. cerevisiae deletion strains, locus YLR342W, strain FKS1, stronger effect = lower value 0.979 | S. cerevisiae deletion strains, locus YLR357W, strain rsc2, stronger effect = lower value 0.971 | S. cerevisiae deletion strains, locus YLR370C, strain arc18, stronger effect = lower value 0.959 | S. cerevisiae deletion strains, locus YLR371W, strain rom2, stronger effect = lower value 1.01 | S. cerevisiae deletion strains, locus YLR384C, strain iki3, stronger effect = lower value 0.965 | S. cerevisiae deletion strains, locus YLR418C, strain cdc73, stronger effect = lower value 1.05 | S. cerevisiae deletion strains, locus YML016C, strain PPZ1, stronger effect = lower value 1 | S. cerevisiae deletion strains, locus YML032C, strain rad52, stronger effect = lower value 1.02 | S. cerevisiae deletion strains, locus YML120C, strain ndi1, stronger effect = lower value 0.97 | S. cerevisiae deletion strains, locus YML124C, strain tub3, stronger effect = lower value 1.02 | S. cerevisiae deletion strains, locus YMR058W, strain fet3, stronger effect = lower value 0.98 | S. cerevisiae deletion strains, locus YMR078C, strain ctf18, stronger effect = lower value 1.02 | S. cerevisiae deletion strains, locus YMR125W, strain sto1, stronger effect = lower value 0.966 | S. cerevisiae deletion strains, locus YMR129W, stronger effect = lower value 0.977 | S. cerevisiae deletion strains, locus YMR205C, strain PFK2, stronger effect = lower value 0.967 | S. cerevisiae deletion strains, locus YMR223W, strain ubp8, stronger effect = lower value 1.02 | S. cerevisiae deletion strains, locus YMR231W, strain pep5, stronger effect = lower value 0.971 | S. cerevisiae deletion strains, locus YMR263W, strain SAP30, stronger effect = lower value 0.974 | S. cerevisiae deletion strains, locus YMR307W, strain GAS1, stronger effect = lower value 0.998 | S. cerevisiae deletion strains, locus YNL067W, strain RPL9B, stronger effect = lower value 0.999 | S. cerevisiae deletion strains, locus YNL071W, strain lat1, stronger effect = lower value 0.979 | S. cerevisiae deletion strains, locus YNL128W, strain TEP1, stronger effect = lower value 0.971 | S. cerevisiae deletion strains, locus YNL153C, strain GIM3, stronger effect = lower value 1 | S. cerevisiae deletion strains, locus YNL183C, strain NPR1, stronger effect = lower value 0.955 | S. cerevisiae deletion strains, locus YNL209W, strain ssb2, stronger effect = lower value 0.963 | S. cerevisiae deletion strains, locus YNL233W, strain BNI4, stronger effect = lower value 1.01 | S. cerevisiae deletion strains, locus YNL248C, strain rpa49, stronger effect = lower value 0.976 | S. cerevisiae deletion strains, locus YNL250W, strain rad50, stronger effect = lower value 1.01 | S. cerevisiae deletion strains, locus YNL271C, strain bni1, stronger effect = lower value 1.01 | S. cerevisiae deletion strains, locus YNL298W, strain CLA4, stronger effect = lower value 1.01 | S. cerevisiae deletion strains, locus YNL307C, strain MCK1, stronger effect = lower value 1.03 | S. cerevisiae deletion strains, locus YNL322C, strain KRE1 (second series), stronger effect = lower value 0.992 | S. cerevisiae deletion strains, locus YNL322C, strain KRE1, stronger effect = lower value 0.998 | S. cerevisiae deletion strains, locus YNR049C, strain mso1, stronger effect = lower value 0.975 | S. cerevisiae deletion strains, locus YNR052C, strain pop2, stronger effect = lower value 1.01 | S. cerevisiae deletion strains, locus YOL006C, strain TOP1, stronger effect = lower value 1.03 | S. cerevisiae deletion strains, locus YOL012C, strain htz1 1.07 | S. cerevisiae deletion strains, locus YOL147C, strain pex11, stronger effect = lower value 1.02 | S. cerevisiae deletion strains, locus YOR001W, strain rrp6, stronger effect = lower value 0.967 | S. cerevisiae deletion strains, locus YOR061W, strain CKA2, stronger effect = lower value 1 | S. cerevisiae deletion strains, locus YOR069W, strain VPS5, stronger effect = lower value 0.994 | S. cerevisiae deletion strains, locus YOR070C, strain gyp1, stronger effect = lower value 0.974 | S. cerevisiae deletion strains, locus YOR080W, strain dia2, stronger effect = lower value 0.977 | S. cerevisiae deletion strains, locus YOR083W, strain WHI5, stronger effect = lower value 0.984 | S. cerevisiae deletion strains, locus YOR106W, strain vam3, stronger effect = lower value 0.981 | S. cerevisiae deletion strains, locus YOR136W, strain idh2, stronger effect = lower value 1.02 | S. cerevisiae deletion strains, locus YOR144C, strain elg1, stronger effect = lower value 1.01 | S. cerevisiae deletion strains, locus YOR184W, strain ser1, stronger effect = lower value 1 | S. cerevisiae deletion strains, locus YOR231W, strain MKK1, stronger effect = lower value 0.966 | S. cerevisiae deletion strains, locus YOR265W, strain rbl2, stronger effect = lower value 0.975 | S. cerevisiae deletion strains, locus YOR270C, strain vph1, stronger effect = lower value 0.949 | S. cerevisiae deletion strains, locus YOR290C, strain snf2, stronger effect = lower value 0.962 | S. cerevisiae deletion strains, locus YOR316C, strain cot1, stronger effect = lower value 1 | S. cerevisiae deletion strains, locus YPL051W, strain arl3, stronger effect = lower value 0.976 | S. cerevisiae deletion strains, locus YPL055C, strain LGE1, stronger effect = lower value 0.996 | S. cerevisiae deletion strains, locus YPL078C, strain atp4, stronger effect = lower value 0.974 | S. cerevisiae deletion strains, locus YPL106C, strain sse1, stronger effect = lower value 0.96 | S. cerevisiae deletion strains, locus YPL240C, strain hsp82, stronger effect = lower value 0.981 | S. cerevisiae deletion strains, locus YPL241C, strain CIN2, stronger effect = lower value 0.983 | S. cerevisiae deletion strains, locus YPL256C, strain CLN2, stronger effect = lower value 0.982 | S. cerevisiae deletion strains, locus YPR119W, strain clb2, stronger effect = lower value 1.01 | S. cerevisiae deletion strains, locus YPR141C, strain kar3, stronger effect = lower value 1.02 | S. cerevisiae deletion strains, locus YPR163C, strain tif3, stronger effect = lower value 1.02 | S. cerevisiae deletion strains, locus YPR167C, strain met16, stronger effect = lower value 1.01 | S. cerevisiae deletion strains, strain wtn01, stronger effect = lower value 1 | S. cerevisiae strains, strain wild type, stronger effect = lower value 0.986
